For 40 sequences, PBM binding z-score results are on record in the supplement of paper PMC6555819.

The first test has as its system RXRa homodimer (NR concentration 180 nM). The test is described as follows: PBM binding z-score (relative to random genomic background probes); higher = stronger binding; sequences stand for … in GC…GCGATTGACAGCGTAGAATGAAGG
In short, it runs like this: (§1)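 Antibodies against each partner of ligand-free nuclear receptor dimers (one per run) detected binding on custom Agilent 4×180K protein-binding microarrays after 1 h incubation. The double-stranded probes had 34-nt variable regions carrying direct-repeat seeds, single-nucleotide variants, half-site ablations and random human genomic background sequences. Binding z-scores, from regression-normalized fluorescence, use the random background probes as reference.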
ACTATTAGTTGAGAAGAGGGCAACCGATAGGTTG displayed a PBM binding z-score of 0.599.
Still for that read-out and setting: under CGAACTAGGTCTGAACAGGACAGTGAAGGATGAT stands 0.134; under CCGAGTAGGTTATGGGGCATTCCGGCAACGGTGA, 0.465; under GCTCGGATGACAAGGTCAGAGCTTTGTCCGTAGA, 2.15.
On the same count and under the same terms, as for CGAACTAGGTCAAAGGTCAAAGTCGAGCCAACCA, the figure is 10.3; as for GCGACTGGTGCATCAGCAGGTTACCATAACTTAA, -0.12.
The same measure, in the same setting: under TCTAGTTGGTCACGGAGGTCACACACGACGGGTA stands 4.58.
Regarding GTTGCTAGGTCAGGTTGGTCAGCTAACGGGTACG, the PBM binding z-score stood at 1.4.
On the same count and under the same terms, under TCGTGTAGATCAGCAGGTTAAGAAAGCTGGCCAA stands -0.115; under GCTGGCAGGCCATTTGGGTCACTCAATGACGGGC, 0.855.
On the same count and under the same terms, as for TGAATCAGGTTATAAGATCAGGGAACGTTGCAAA, the figure is 0.358; as for AGCATGAGGTTATACGTAGATCAGGGAAGAAAGT, 1.8.
Same read-out and setting: under CCTAGCAGGCCAATTTGGGTCACTCAAGGCTTGA stands 0.826; under GATACAGGGTCAAGACCAGAGTACGCGTATTGAT, 5.54.
As for TCTCGGAGGACACGAAGGACAGAGCTTTCCAGAG, the PBM binding z-score is 0.243.
Still for that read-out and setting: under CCGACTGGGCCACGAAAGGTCATTGATTCAGTGA stands 4.99; under ATCGAAAGGTCGAAGGTTAGTATACCCACCCGAA, 5.38; under TGAATGACGTTATAAGATCAGGGAACGTTGCAAA, 0.24.
On the same count and under the same terms, as for AGAATGAGGCTACCAAAGATCAGGGAAACGCTTG, the figure is 0.156; as for CAAACTAGGTCAAGGTCATAGTCGGTTTGTGCCA, 5.54; as for TCACGGAGGACACGAAAGGTCAGAGCTCGACATC, 4.31.
Still for that read-out and setting: under ACTAGCAGGCCAGGTTTGGGTCACTCAAACAAAG stands 0.628; under TAGCCTAGGTCATGGGCCAGTAGACCACGCGAAC, 3.68; under CCCTACGGGTCACTGACAGGTTATAGCATTTGGA, 4.97.
As for GATACAGGGTCAACGCCAGAGTACGCGTATTGAT, the PBM binding z-score worked out at 6.68.
On to ACAGACAGGTGACGAAGGTAACTCAGGCTATCAT, for which the PBM binding z-score turned out to be 0.578.
The same measure, in the same setting: under TCAGACAGGTGGAGGTAACTCAGGTACGCAGTCG stands 0.574; under TCTATTAGTTGATTAGGGCAGCCGAAACAGCGGA, 0.439.
Take GCTAGCAGGCCATTTGGGACACTCAATGACGGGC: the PBM binding z-score was -0.122.
Still for that read-out and setting: as for TAGCCTAGGTCATGCAGGCCAGTATAGTGTCGGC, the figure is 2.96; as for TCTTGTAGATCAAGCAGGTTAATAAAGCCTGAGT, 0.2; as for CTCCAAAGGTCGTGCTCAGGTGAGTATACCAAAC, 5.01.
On the same count and under the same terms, as for GCTGCTAGGTCCACTGATGGTCAGCTAAAGCTCG, the figure is -0.741; as for ATATGTAGCTTATCGGGTCATTCAGTTTGCGCAT, 2.35.
The sequence CCTCGGAGGACAGTAGGTCAGAGCTGTCCGCTTT yielded a PBM binding z-score of 0.614.
Same read-out and setting: under AGAATGAGGTTATAAAGATCAGGGAATTGCGGTC stands 1.92; under GCTTGTAGATTAAGGTTAAGAAAGACTAAGCTAA, 0.645.
On the same count and under the same terms, as for CGTCAAAGTTCAATGTAACGTAACAGAAAGCAGC, the figure is 3.78.
The same measure, in the same setting: as for TCTATTAGTTGATAAGGGCAACCGAAACAGCGGA, the figure is 0.562.
GCTAGTTGGTCAGTAAAAGGTCACAGACCGGTCG displayed a PBM binding z-score of 5.7.

The subject of the next test is THRa:RXRa (NR concentration 90 nM, RXRa partner concentration 90 nM). The test is described as above. In short, it runs like this: as §1
In turn, ACTATTAGTTGAGAAGAGGGCAACCGATAGGTTG registered a PBM binding z-score of 1.37.
CGAACTAGGTCTGAACAGGACAGTGAAGGATGAT had a PBM binding z-score of 0.536.
The same measure, in the same setting: as for CCGAGTAGGTTATGGGGCATTCCGGCAACGGTGA, the figure is 0.0973.
For GCTCGGATGACAAGGTCAGAGCTTTGTCCGTAGA, the PBM binding z-score is 2.5.
CGAACTAGGTCAAAGGTCAAAGTCGAGCCAACCA returned a PBM binding z-score of 4.58.
The same measure, in the same setting: as for GCGACTGGTGCATCAGCAGGTTACCATAACTTAA, the figure is 0.163; as for TCTAGTTGGTCACGGAGGTCACACACGACGGGTA, 3.61.
The same measure, in the same setting: under GTTGCTAGGTCAGGTTGGTCAGCTAACGGGTACG stands 2.02; under TCGTGTAGATCAGCAGGTTAAGAAAGCTGGCCAA, 0.0652; under GCTGGCAGGCCATTTGGGTCACTCAATGACGGGC, 1.86.
Same read-out and setting: under TGAATCAGGTTATAAGATCAGGGAACGTTGCAAA stands 0.505; under AGCATGAGGTTATACGTAGATCAGGGAAGAAAGT, 2.11.
The sequence CCTAGCAGGCCAATTTGGGTCACTCAAGGCTTGA came in with a PBM binding z-score of 3.86.
Same read-out and setting: as for GATACAGGGTCAAGACCAGAGTACGCGTATTGAT, the figure is 3.33; as for TCTCGGAGGACACGAAGGACAGAGCTTTCCAGAG, 1.48; as for CCGACTGGGCCACGAAAGGTCATTGATTCAGTGA, 3.87.
With ATCGAAAGGTCGAAGGTTAGTATACCCACCCGAA, the PBM binding z-score came out at 2.19.
Same read-out and setting: as for TGAATGACGTTATAAGATCAGGGAACGTTGCAAA, the figure is -0.021.
On the same count and under the same terms, as for AGAATGAGGCTACCAAAGATCAGGGAAACGCTTG, the figure is 0.463; as for CAAACTAGGTCAAGGTCATAGTCGGTTTGTGCCA, 4.38.
On the same count and under the same terms, under TCACGGAGGACACGAAAGGTCAGAGCTCGACATC stands 3.55; under ACTAGCAGGCCAGGTTTGGGTCACTCAAACAAAG, 2.11; under TAGCCTAGGTCATGGGCCAGTAGACCACGCGAAC, 3.04.
For the sequence CCCTACGGGTCACTGACAGGTTATAGCATTTGGA, the PBM binding z-score came out at 2.93.
The same measure, in the same setting: as for GATACAGGGTCAACGCCAGAGTACGCGTATTGAT, the figure is 3.42.
In turn, ACAGACAGGTGACGAAGGTAACTCAGGCTATCAT displayed a PBM binding z-score of 1.03.
On to TCAGACAGGTGGAGGTAACTCAGGTACGCAGTCG, for which the PBM binding z-score amounted to 1.48.
Still for that read-out and setting: under TCTATTAGTTGATTAGGGCAGCCGAAACAGCGGA stands 0.393; under GCTAGCAGGCCATTTGGGACACTCAATGACGGGC, 0.63; under TAGCCTAGGTCATGCAGGCCAGTATAGTGTCGGC, 3.
TCTTGTAGATCAAGCAGGTTAATAAAGCCTGAGT had a PBM binding z-score of 0.0183.
As for CTCCAAAGGTCGTGCTCAGGTGAGTATACCAAAC, the PBM binding z-score is 4.15.
On the same count and under the same terms, under GCTGCTAGGTCCACTGATGGTCAGCTAAAGCTCG stands -0.256; under ATATGTAGCTTATCGGGTCATTCAGTTTGCGCAT, 3.03; under CCTCGGAGGACAGTAGGTCAGAGCTGTCCGCTTT, 1.43.
Same read-out and setting: under AGAATGAGGTTATAAAGATCAGGGAATTGCGGTC stands 2.14; under GCTTGTAGATTAAGGTTAAGAAAGACTAAGCTAA, 2.08.
Still for that read-out and setting: as for CGTCAAAGTTCAATGTAACGTAACAGAAAGCAGC, the figure is 1.64; as for TCTATTAGTTGATAAGGGCAACCGAAACAGCGGA, 1.4.
With GCTAGTTGGTCAGTAAAAGGTCACAGACCGGTCG, the PBM binding z-score worked out at 3.79.
